# M1 PAM parental: nonselective calcium activators in parental CHO-K1 cells, primary screen, counter-screen for M1 PAM project, cell-based, Fluo-8 calcium fluorescence, full deck, 1536-well; activation, % at 3 µM; ATP EC20; 0% at ATP EC20, 100% at ATP max; 360,000 compounds, 0.02% hits;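 active means activation above the run cutoff, the mean activation of all test compounds plus 3 SD, cut at about 40% in these data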;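 further: peak over basal fluorescence ratio in a 140 s read after ATP addition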
# M1 PAM: human M1 muscarinic receptor positive allosteric modulators, primary screen, CHO-K1 cells, Fluo-8 calcium fluorescence, 1536-well. 360,000 compounds, 0.088% hits. activation, % at 3 µM. Muscarinic acetylcholine receptor M1 (Homo sapiens), P11229. AID 588819, 2011. CHO-K1 hM1, ACh EC20; 0% = ACh EC20, 100% = maximal ACh; in the data active means activation above about 19%, passing the limit was not always enough
# Target sequence (P11229 whole entry, looked up): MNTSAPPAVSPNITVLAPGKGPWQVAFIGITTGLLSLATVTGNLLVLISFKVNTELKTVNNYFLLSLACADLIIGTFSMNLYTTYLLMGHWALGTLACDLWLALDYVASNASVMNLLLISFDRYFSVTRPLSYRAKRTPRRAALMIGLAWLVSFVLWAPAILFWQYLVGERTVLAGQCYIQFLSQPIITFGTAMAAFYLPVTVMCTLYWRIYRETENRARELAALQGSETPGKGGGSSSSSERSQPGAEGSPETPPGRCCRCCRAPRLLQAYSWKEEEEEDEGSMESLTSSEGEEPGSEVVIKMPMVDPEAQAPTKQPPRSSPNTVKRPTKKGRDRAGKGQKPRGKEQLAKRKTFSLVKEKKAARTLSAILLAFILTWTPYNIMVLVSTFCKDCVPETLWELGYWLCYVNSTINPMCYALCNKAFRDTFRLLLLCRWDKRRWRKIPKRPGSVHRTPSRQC
# CHRM1 agonist: human M1 muscarinic receptor agonists, primary screen, Fluo-8 calcium fluorescence, CHO-K1 cells, HTS | Muscarinic acetylcholine receptor M1 (Homo sapiens), P11229 | CHO-K1 hM1, agonist mode; 0% DMSO, 100% acetylcholine EC100 | activation, % at 3 µM | 360,000 compounds, 0.33% hits;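 active means activation above the run's mean compound activation plus 3 SD, cut at about 16% in these data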;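 further: peak over basal fluorescence ratio within a 140 s kinetic read after compound addition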
# M1 antag: human M1 muscarinic receptor antagonists, primary screen, CHO-K1 cells, Fluo-8 calcium fluorescence, 1536-well; CHO-K1 hM1, ACh EC80 antagonist; inhibition, % at 3 µM; 360,000 compounds, 1.3% hits; AID 588852, 2011;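 active means percent inhibition above its own plate's cutoff, namely the mean of that plate's compound wells plus 3 SD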;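 further: peak over basal fluorescence ratio during 140 s after agonist addition; 0% = ACh EC80 plus DMSO and 100% = DMSO alone without agonist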
# M1 ag parental: counter-screen for M1 agonists: effect in parental CHO-K1 cells | Fluo-8 calcium fluorescence; scaled to maximal ATP response, vehicle zero | activation, % at 3 µM | 360,000 compounds, 0.48% hits; in the data active means activation above about 15%;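 further: untransfected CHO-K1 host cells lacking M1 receptor as counterscreen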
# CHO-K1 Ca antag: M1 antagonist counterscreen hit in parental CHO-K1 cells; inhibition, % at 3 µM; AID 602250; ATP-induced calcium, Fluo-8 fluorescence; 360,000 compounds, 0.6% hits;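 active means inhibition above a per-plate cutoff, the plate's mean sample inhibition plus 3 SD, cut at about 24% in these data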;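 further: 0% = DMSO plus EC80 ATP and 100% = DMSO alone without ATP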
# * hit, by the source's call. This is a sample that favours compounds with a hit; in the whole collection about 2.4% have one here.
SMILES,M1 PAM parental,M1 PAM,CHRM1 agonist,M1 antag,M1 ag parental,CHO-K1 Ca antag
COc1ccc(-n2nc(C(=O)NCC(=O)N3CCN(c4ccccn4)CC3)c3ccccc3c2=O)cc1,10.2,-7.5,-2.3,9.3,2.3,9.0
CCCN1C2CCCC1CC(NC(=O)c1ccccc1Br)C2 (stereo not drawn),-8.3,-20.9,-8.7,47.0*,-0.1,0.1
CCC(C)Nc1nc2c(c(=O)n(C)c(=O)n2C)n1Cc1ccc(Cl)cc1 (stereo not drawn),31.3,2.9,-3.4,-4.3,1.4,-15.4
COc1ccc(S(=O)(=O)NCC(=O)N(CC(=O)NCc2ccccc2)Cc2ccco2)cc1,-8.9,13.0,-5.0,-17.5,1.4,-5.0
Cc1nccn1CC(O)Cn1c2ccccc2c2ccccc21 (stereo not drawn),22.9,-20.6,-5.2,36.1*,1.0,-9.6
COc1cccc(-c2ccc(NC(=O)C3CCCN(Cc4cccc(C)n4)C3)cc2)c1 (stereo not drawn),8.6,-28.5,-4.5,53.0*,2.9,-2.4
O=C(CSC(=S)N1CCCC1)Nc1ncc(Cl)cc1Cl,-2.4,13.7,-0.8,-2.6,-0.3,5.7
CCN(CC)CCSc1nc2ccccc2n1Cc1ccccc1,18.6,-30.0,-9.4,90.3*,1.1,-17.2
c1ccc(-c2csc3ncnc(NCCN4CCOCC4)c23)cc1,-3.4,-6.4,-4.0,22.2,1.0,12.5
Cn1c(CCN2CCCCC2)nc2cc(NS(=O)(=O)c3ccccc3)ccc21,-6.9,-11.4,2.3,22.2,0.1,12.5
COc1ccc(-n2sc3c(c2=S)-c2cc(OC)ccc2NC3(C)C)cc1,6.2,-14.2,-4.9,9.1,0.3,-14.3
O=C(O)CNC(=O)c1ccccc1F,-5.5,5.8,-0.5,-1.9,0.0,11.2
CCCCCCNC(=O)O[C@H]1C[C@H](C(=O)OC)[C@H](C(=O)OC)C2CN(S(=O)(=O)c3ccc(C)cc3)C[C@@]21O (stereo partly drawn),1.9,3.0,-9.8,-14.9,1.2,-2.0
CN(c1ccccc1)S(=O)(=O)c1ccc(Cl)c(C(=O)Nc2ccncc2)c1,0.4,-10.1,-0.5,19.6,15.6*,-14.7
O=c1[nH]c2ccccc2nc1/C=C(\O)c1cccs1,2.3,-7.0,18.0*,4.0,15.2*,12.3
COc1ccc(C2/C=C\CN(C(=O)Nc3ccc(C(F)(F)F)cc3)CC(=O)N2Cc2ccc(F)cc2)cc1 (stereo not drawn),-13.4,-20.7,-2.8,37.9*,8.5,20.2
CCN(CC)C(=O)Cn1cc(S(=O)(=O)CC(=O)Nc2ccccc2F)c2ccccc21,17.2,14.1,-3.3,-8.8,0.5,-11.0
N#C/C(=C/c1ccc(-c2ccc(S(N)(=O)=O)cc2)o1)c1nc2ccccc2s1,-6.0,-21.7,54.3*,59.8*,29.6*,40.6*
Fc1cccc(Cc2noc(CN3CCCN(C4Cc5ccccc5C4)CC3)n2)c1,19.7,-33.7,-12.8,93.3*,1.1,-10.6
CC(=O)N(Cc1ccccc1)c1c(N)nc(N)[nH]c1=O,24.2,2.9,-4.6,-7.0,1.5,-14.1
O=C(Nc1ccccc1)c1cc(S(=O)(=O)NCc2ccncc2)ccc1Cl,-12.2,-5.3,7.5,20.4,13.5,23.7*
Cc1nc2ccc(NC(=O)c3cc(Cl)ccn3)cc2s1,4.5,7.6,-8.8,-8.8,0.3,-15.4
O=C(Cc1ccc(S(=O)(=O)N2CCOCC2)s1)N1CCN(c2cccc(C(F)(F)F)c2)CC1,-4.8,-12.3,2.0,38.3*,17.7*,19.4
CNC(=O)COC(=O)c1c2c(nc3ccccc13)CCC2,-10.2,2.5,-3.0,12.1,0.7,4.2
CCC(=O)Nc1ccc(-c2cc3ccccc3oc2=O)cc1,-15.9,6.6,1.1,7.2,-0.6,24.8*
CN(C)S(=O)(=O)Nc1ccccc1F,21.9,10.6,-4.0,-11.0,0.5,-7.4
